Of roughly 8,800 targets only a part is listed; those with a hit were picked by preference. About 0.5% of all pairs of compound and target were hits.
How the values were obtained:
Assay in all cases: log2 fold change, soluble protein after heating vs DMSO (PISA); higher = thermal stabilisation; K562 lysate, 10 uM; active = over 0.2 and 3.5 SD of the protein, either way, in both replicates (recomputed)
erlotinib = compound: C#Cc1cccc(Nc2ncnc3cc(OCCOC)c(OCCOC)cc23)c1 [erlotinib]
In short: (§1)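 K562 pellets were dounce-homogenised in PBS pH 7.4 with 1 mM MgCl2, and the crude extract at 1 mg/mL protein was treated with 10 μM compound for 30 min. Aliquots were heated for 3 min across 48°C-58°C, pooled, and brought to 0.5% NP-40 at 4°C; soluble protein was the supernatant after 21,000xg for 90 min. Soluble protein was quantified by TMTpro 16plex LC-MS/MS with channel sums equalised, and reported as log2 fold change in thermal stability against DMSO controls, with values from duplicates.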

[1] = compound: C/C(=N\NC(=O)C1=CC(=CC=C1)S(=O)(=O)N2CCOCC2)/C3=C(C=CC(=C3)Cl)O
In short: as §1

[2] = compound: C1=CC(=CC=C1C2=NC3=C(N2)C=C(C=C3)C(=O)N)OC4=CC=C(C=C4)Cl
In short: as §1

[3] = compound: C1=CC2=C(C=CC(=C2)/C=C\3/C(=O)NC(=NCC4=CC=CS4)S3)N=C1
In short: as §1

[4] = compound: C1=CC2=NC=CN=C2C=C1/C=C/3\C(=O)NC(=O)S3
In short: as §1

[5] = compound: C1=CC=C(C=C1)C2=NC(=C(N2)C3=CC=NC=C3)C4=CC(=C(C=C4)Cl)O
In short: as §1

[6] = compound: C1=CC=C2C(=C1)C3=NNC4=CC=CC(=C43)C2=O
In short: as §1

[7] = compound: C1CCN(C1)C(=O)NC2=CC=CC(=C2)NC3=NC=C(C(=N3)NCCC4=CN=CN4)Br
In short: as §1

[8] = compound: C1CN(CCC1(CC2=CC=C(C=C2)Cl)N)C3=NC=NC4=C3C=CN4
In short: as §1

IRAK-1-4 Inhibitor I = compound: C1COCCN1CCN2C3=CC=CC=C3N=C2NC(=O)C4=CC(=CC=C4)[N+](=O)[O-] [IRAK-1-4 Inhibitor I]
In short: as §1

ibrutinib = compound: C=CC(=O)N1CCC[C@@H](n2nc(-c3ccc(Oc4ccccc4)cc3)c3c(N)ncnc32)C1 [ibrutinib]
In short: as §1

[9] = compound: CC(=O)c1cnc2ccc(-c3cc(Cl)c(O)c(Cl)c3)nc2c1N[C@H]1CC[C@H](CN(C)C)CC1
In short: as §1

ralimetinib = compound: CC(C)(C)Cn1c(N)nc2ccc(-c3[nH]c(C(C)(C)C)nc3-c3ccc(F)cc3)nc21 [ralimetinib]
In short: as §1

[10] = compound: CC(C)(O)CC(=O)NCCn1ccc2ncnc(Nc3ccc(Oc4cccc(C(F)(F)F)c4)c(Cl)c3)c21
In short: as §1

[11] = compound: CC(C)C1=C2N=C(C=C(N2N=C1)NCC3=CC=CC=C3)NCCCCCCN
In short: as §1

[12] = compound: CC1=C(C(CC(=O)N1)C2=CC=C(C=C2)C(F)(F)F)C(=O)NC3=C(C=C4C(=C3)C=NN4)F
In short: as §1

[13] = compound: CC1=C(C2=C(C=C1)C(=O)C3=CC=CC=C3N2CCCN)C
In short: as §1

[14] = compound: CC1=C(C=C(C=C1)NC(=O)C2=CC(=CC=C2)C(C)(C)C#N)NC3=CC4=C(C=C3)N=CN(C4=O)C
In short: as §1

[15] = compound: CC1=C(C=C(C=C1)NC(=O)C2=CC(=CC=C2)N(C)C)NC(=O)C3=CC=C(C=C3)O
In short: as §1

[16] = compound: CC1=CC=C(C=C1)SC2=C3C=C(SC3=CN=C2)C(=O)N
In short: as §1

Measured: log2 fold change

GOLPH3 (UniProt Q9H4A6)
inactive: erlotinib 0.022 | [1] -0.041 | [2] -0.075 | [3] 0.017 | [4] 0.012 | [5] 0.004 | [6] 0.019 | [7] -0.008 | [8] -0.02 | IRAK-1-4 Inhibitor I 0.035 | ibrutinib 0.024 | [9] 0 | ralimetinib 0.034 | [10] -0.019 | [11] 0.043 | [12] -0.023 | [13] 0.001 | [14] -0.02 | [15] -0.023 | [16] 0.004

HAUS3 (UniProt Q68CZ6)
inactive: erlotinib 0.022 | [1] 0.01 | [2] -0.033 | [3] 0.016 | [4] -0.028 | [5] 0.004 | [6] -0.06 | [7] -0.045 | [8] 0.019 | IRAK-1-4 Inhibitor I 0.025 | ibrutinib -0.025 | [9] -0.021 | ralimetinib 0.009 | [10] -0.019 | [11] 0.001 | [12] 0.022 | [13] 0.026 | [14] 0.014 | [15] 0.025 | [16] 0.025

HACE1 (UniProt Q8IYU2)
UniProt Q8IYU2, sequence (Q8IYU2 whole entry, looked up): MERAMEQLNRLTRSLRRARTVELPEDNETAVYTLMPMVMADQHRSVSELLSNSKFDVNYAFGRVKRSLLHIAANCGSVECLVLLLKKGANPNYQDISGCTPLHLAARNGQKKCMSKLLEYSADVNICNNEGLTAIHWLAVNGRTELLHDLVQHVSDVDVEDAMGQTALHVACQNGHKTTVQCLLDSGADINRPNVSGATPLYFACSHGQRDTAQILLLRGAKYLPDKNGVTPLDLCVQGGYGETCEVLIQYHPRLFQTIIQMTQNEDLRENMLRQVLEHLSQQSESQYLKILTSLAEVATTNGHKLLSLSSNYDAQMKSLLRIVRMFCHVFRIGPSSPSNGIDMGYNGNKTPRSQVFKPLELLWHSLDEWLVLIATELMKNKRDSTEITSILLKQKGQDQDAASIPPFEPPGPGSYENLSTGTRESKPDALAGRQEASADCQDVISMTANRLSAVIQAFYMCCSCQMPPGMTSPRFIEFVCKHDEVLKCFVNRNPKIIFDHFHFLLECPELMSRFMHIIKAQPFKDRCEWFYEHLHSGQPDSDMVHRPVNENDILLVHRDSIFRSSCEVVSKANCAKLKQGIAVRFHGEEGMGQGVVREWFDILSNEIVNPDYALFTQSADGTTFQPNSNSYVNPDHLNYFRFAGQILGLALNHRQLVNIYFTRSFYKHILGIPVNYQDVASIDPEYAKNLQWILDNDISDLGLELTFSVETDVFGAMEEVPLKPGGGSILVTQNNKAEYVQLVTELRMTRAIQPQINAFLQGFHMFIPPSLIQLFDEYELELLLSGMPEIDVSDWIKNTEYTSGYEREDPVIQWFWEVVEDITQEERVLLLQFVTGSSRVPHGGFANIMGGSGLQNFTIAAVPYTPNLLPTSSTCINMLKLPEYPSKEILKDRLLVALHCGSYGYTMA
inactive: erlotinib 0.033 | [1] 0.083 | [2] 0.106 | [3] -0.019 | [4] 0.017 | [5] -0.189 | [6] -0.174 | [7] -0.069 | [8] 0.055 | IRAK-1-4 Inhibitor I 0.032 | ibrutinib -0.034 | [9] -0.062 | ralimetinib 0 | [10] -0.056 | [11] 0.041 | [12] -0.042 | [13] -0.042 | [14] -0.07 | [15] 0.08 | [16] 0.01

HMGB1 (UniProt P09429)
UniProt P09429, sequence (P09429 whole entry, looked up): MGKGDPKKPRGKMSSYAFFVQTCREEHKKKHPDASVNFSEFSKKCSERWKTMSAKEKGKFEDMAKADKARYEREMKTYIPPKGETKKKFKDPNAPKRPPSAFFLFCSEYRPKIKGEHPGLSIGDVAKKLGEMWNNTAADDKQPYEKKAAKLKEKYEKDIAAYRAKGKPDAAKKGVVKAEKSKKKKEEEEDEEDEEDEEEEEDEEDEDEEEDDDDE
inactive: erlotinib -0.024 | [1] -0.017 | [2] -0.021 | [3] -0.03 | [4] -0.001 | [5] 0.035 | [6] 0.007 | [7] 0.012 | [8] 0.001 | IRAK-1-4 Inhibitor I -0.015 | ibrutinib -0.012 | [9] -0.013 | ralimetinib -0.102 | [10] 0.057 | [11] 0.032 | [12] -0.022 | [13] -0.002 | [14] 0.036 | [15] -0.077 | [16] -0.098

GTF2H1 (UniProt P32780)
UniProt P32780, sequence (P32780 whole entry, looked up): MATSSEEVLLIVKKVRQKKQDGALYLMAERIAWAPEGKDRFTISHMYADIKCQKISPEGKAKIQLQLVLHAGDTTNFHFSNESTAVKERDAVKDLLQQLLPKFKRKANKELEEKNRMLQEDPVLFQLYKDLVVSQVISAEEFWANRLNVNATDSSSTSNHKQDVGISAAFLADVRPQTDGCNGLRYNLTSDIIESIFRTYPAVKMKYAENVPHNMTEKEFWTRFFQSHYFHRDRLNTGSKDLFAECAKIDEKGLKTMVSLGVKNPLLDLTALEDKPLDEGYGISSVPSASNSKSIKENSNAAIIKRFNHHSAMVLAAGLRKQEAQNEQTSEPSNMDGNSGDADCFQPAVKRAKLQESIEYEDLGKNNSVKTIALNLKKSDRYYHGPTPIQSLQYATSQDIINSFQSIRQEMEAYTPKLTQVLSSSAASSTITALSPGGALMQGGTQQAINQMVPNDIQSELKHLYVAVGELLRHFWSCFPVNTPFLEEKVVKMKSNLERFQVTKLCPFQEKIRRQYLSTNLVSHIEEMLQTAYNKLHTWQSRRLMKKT
inactive: erlotinib 0.044 | [1] 0.008 | [2] 0.012 | [3] -0.032 | [4] -0.011 | [5] 0.003 | [6] -0.013 | [7] 0.029 | [8] -0.005 | IRAK-1-4 Inhibitor I -0.019 | ibrutinib 0.023 | [9] 0.023 | ralimetinib 0.026 | [10] 0.003 | [11] -0.005 | [12] 0.036 | [13] -0.022 | [14] 0.001 | [15] 0.054 | [16] 0.015

IMPACT (UniProt Q9P2X3)
UniProt Q9P2X3, sequence (Q9P2X3 whole entry, looked up): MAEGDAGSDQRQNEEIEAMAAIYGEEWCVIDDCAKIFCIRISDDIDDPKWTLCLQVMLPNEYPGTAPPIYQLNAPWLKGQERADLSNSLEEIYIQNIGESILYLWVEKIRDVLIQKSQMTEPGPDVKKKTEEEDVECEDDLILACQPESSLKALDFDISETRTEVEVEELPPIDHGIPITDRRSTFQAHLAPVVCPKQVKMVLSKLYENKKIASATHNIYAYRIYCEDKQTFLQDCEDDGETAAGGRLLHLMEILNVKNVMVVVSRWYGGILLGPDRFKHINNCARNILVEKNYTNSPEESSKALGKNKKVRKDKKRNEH
inactive: erlotinib -0.03 | [1] 0.13 | [2] 0.014 | [3] 0.083 | [4] 0.043 | [5] 0.056 | [6] 0.001 | [7] 0.06 | [8] -0.082 | IRAK-1-4 Inhibitor I -0.076 | ibrutinib -0.19 | [9] -0.075 | ralimetinib 0.061 | [10] 0.001 | [11] -0.065 | [12] 0.289 | [13] 0.034 | [14] 0.146 | [15] 0.14 | [16] -0.052

HNRNPLL (UniProt Q8WVV9)
UniProt Q8WVV9, sequence (Q8WVV9 whole entry, looked up): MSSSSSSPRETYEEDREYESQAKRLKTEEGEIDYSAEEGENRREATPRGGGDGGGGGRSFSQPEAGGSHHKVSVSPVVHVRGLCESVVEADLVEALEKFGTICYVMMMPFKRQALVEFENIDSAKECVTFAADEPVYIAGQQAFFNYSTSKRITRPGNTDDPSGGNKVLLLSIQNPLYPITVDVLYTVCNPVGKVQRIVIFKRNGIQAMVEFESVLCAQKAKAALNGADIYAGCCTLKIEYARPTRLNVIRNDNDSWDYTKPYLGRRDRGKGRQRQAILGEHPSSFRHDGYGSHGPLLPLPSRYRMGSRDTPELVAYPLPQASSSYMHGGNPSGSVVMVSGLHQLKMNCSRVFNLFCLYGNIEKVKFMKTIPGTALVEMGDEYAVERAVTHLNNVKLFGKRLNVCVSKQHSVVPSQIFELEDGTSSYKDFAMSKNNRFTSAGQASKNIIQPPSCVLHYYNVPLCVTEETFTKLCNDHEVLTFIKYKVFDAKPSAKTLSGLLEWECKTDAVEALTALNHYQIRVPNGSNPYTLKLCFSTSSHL
inactive: erlotinib 0.007 | [1] 0 | [2] 0.011 | [3] 0.009 | [4] -0.017 | [5] -0.019 | [6] -0.035 | [7] 0.006 | [8] -0.009 | IRAK-1-4 Inhibitor I -0.026 | ibrutinib -0.024 | [9] 0.016 | ralimetinib 0.005 | [10] 0.005 | [11] -0.004 | [12] -0.019 | [13] -0.012 | [14] 0.026 | [15] 0.024 | [16] 0.021

HIST2H2BC (UniProt Q6DN03)
UniProt Q6DN03, sequence (Q6DN03 whole entry, looked up): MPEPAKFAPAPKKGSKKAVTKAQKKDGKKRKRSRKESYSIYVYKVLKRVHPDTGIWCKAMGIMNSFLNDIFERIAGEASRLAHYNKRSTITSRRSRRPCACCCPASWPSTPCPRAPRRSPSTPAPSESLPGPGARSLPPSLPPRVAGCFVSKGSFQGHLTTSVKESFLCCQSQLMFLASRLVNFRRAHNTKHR
inactive: erlotinib -0.036 | [1] 0.144 | [2] 0.001 | [3] 0.006 | [4] 0.061 | [5] 0.007 | [6] -0.012 | [7] 0.043 | [8] 0.04 | IRAK-1-4 Inhibitor I -0.028 | ibrutinib 0.003 | [9] -0.052 | ralimetinib -0.013 | [10] 0.003 | [11] -0.055 | [12] 0.066 | [13] 0.029 | [14] -0.001 | [15] 0.032 | [16] 0.031

IMPDH2 (UniProt P12268)
inactive: erlotinib 0.001 | [1] -0.009 | [2] -0.018 | [3] -0.018 | [4] -0.013 | [5] -0.028 | [6] -0.003 | [7] 0.019 | [8] -0.003 | IRAK-1-4 Inhibitor I 0.011 | ibrutinib 0.049 | [9] -0.003 | ralimetinib 0.034 | [10] 0.028 | [11] 0.025 | [12] -0.034 | [13] 0.019 | [14] 0.017 | [15] -0.006 | [16] 0.016

HDHD5 (UniProt Q9BXW7)
inactive: erlotinib -0.015 | [1] -0.038 | [2] 0.012 | [3] 0.07 | [4] 0.022 | [5] -0.006 | [6] -0.027 | [7] -0.023 | [8] -0.05 | IRAK-1-4 Inhibitor I 0.051 | ibrutinib -0.027 | [9] 0.018 | ralimetinib 0 | [10] 0.073 | [11] -0.042 | [12] 0.011 | [13] -0.023 | [14] -0.007 | [15] 0.024 | [16] -0.001

KDM5C (UniProt P41229)
UniProt P41229, sequence (P41229 whole entry, looked up): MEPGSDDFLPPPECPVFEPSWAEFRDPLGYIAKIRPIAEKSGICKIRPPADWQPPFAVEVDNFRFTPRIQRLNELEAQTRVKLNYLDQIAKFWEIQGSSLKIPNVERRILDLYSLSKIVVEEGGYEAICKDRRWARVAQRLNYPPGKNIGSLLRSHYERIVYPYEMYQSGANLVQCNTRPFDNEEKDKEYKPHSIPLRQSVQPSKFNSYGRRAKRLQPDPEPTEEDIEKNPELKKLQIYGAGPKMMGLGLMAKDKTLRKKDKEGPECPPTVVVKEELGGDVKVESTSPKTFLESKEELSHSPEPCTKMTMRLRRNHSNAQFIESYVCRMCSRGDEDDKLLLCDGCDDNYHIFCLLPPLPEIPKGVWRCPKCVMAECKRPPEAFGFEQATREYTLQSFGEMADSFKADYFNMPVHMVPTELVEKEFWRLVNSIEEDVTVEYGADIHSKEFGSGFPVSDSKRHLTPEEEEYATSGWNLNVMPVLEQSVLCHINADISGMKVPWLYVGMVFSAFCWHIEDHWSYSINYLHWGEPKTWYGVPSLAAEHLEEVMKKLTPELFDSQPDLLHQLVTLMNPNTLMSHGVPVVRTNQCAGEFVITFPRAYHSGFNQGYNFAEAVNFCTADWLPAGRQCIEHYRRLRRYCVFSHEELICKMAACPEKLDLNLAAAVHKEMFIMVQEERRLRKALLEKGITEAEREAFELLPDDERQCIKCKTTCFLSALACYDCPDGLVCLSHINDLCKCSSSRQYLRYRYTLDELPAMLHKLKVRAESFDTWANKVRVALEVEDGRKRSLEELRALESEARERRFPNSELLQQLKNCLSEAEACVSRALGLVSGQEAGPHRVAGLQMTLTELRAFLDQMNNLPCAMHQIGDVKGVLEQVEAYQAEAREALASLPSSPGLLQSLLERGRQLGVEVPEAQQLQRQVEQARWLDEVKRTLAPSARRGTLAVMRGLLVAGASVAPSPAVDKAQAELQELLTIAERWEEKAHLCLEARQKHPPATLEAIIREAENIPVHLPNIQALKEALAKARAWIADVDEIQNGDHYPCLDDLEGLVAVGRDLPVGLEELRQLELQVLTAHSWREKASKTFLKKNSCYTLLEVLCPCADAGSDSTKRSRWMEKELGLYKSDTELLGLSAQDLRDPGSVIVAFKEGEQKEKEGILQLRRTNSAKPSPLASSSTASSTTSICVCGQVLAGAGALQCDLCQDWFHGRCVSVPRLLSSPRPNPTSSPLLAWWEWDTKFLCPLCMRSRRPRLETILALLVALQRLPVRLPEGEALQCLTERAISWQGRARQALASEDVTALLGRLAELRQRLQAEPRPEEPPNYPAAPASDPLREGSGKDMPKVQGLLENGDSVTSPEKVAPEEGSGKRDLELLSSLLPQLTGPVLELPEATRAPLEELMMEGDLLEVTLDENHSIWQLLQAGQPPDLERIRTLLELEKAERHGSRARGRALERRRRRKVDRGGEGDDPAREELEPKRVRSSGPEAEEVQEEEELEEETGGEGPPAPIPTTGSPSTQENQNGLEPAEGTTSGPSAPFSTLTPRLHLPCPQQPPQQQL
inactive: erlotinib 0.052 | [1] 0.017 | [2] 0.022 | [3] -0.059 | [4] -0.009 | [5] -0.041 | [6] -0.031 | [7] -0.053 | [8] -0.002 | IRAK-1-4 Inhibitor I 0.01 | ibrutinib 0.089 | [9] -0.132 | ralimetinib 0.005 | [10] -0.02 | [11] 0.015 | [12] 0.01 | [13] 0.012 | [14] -0.013 | [15] 0.031 | [16] 0.001

HIST2H2AA3 (UniProt Q6FI13)
inactive: erlotinib -0.012 | [1] -0.956 | [2] 0.002 | [3] -0.054 | [4] -0.05 | [5] 0.126 | [6] 0.012 | [7] 0.083 | [8] 0.019 | IRAK-1-4 Inhibitor I -0.055 | ibrutinib -0.011 | [9] -0.014 | ralimetinib -0.112 | [10] 0.065 | [11] 0 | [12] -0.012 | [13] 0.028 | [14] -0.046 | [15] 0.032 | [16] 0.045

GSTZ1 (UniProt G3V4T6)
inactive: erlotinib 0.018 | [1] -0.034 | [2] 0.032 | [3] -0.003 | [4] 0.02 | [5] -0.043 | [6] 0.026 | [7] 0.017 | [8] 0.064 | IRAK-1-4 Inhibitor I 0.016 | ibrutinib 0 | [9] 0 | ralimetinib 0.014 | [10] -0.019 | [11] 0.004 | [12] 0.01 | [13] 0.036 | [14] -0.02 | [15] -0.003 | [16] -0.016

HAUS7 isoform 2 (UniProt Q99871)
inactive: erlotinib 0.104 | [1] 0.106 | [2] 0.028 | [3] -0.005 | [4] 0 | [5] 0.048 | [6] -0.006 | [7] -0.011 | [8] 0.164 | IRAK-1-4 Inhibitor I -0.028 | ibrutinib 0.082 | [9] 0.105 | ralimetinib -0.002 | [10] -0.031 | [11] 0.05 | [12] -0.003 | [13] 0.028 | [14] -0.031 | [15] 0.021 | [16] -0.054

KARS1 (UniProt Q15046)
UniProt Q15046, sequence (Q15046 whole entry, looked up): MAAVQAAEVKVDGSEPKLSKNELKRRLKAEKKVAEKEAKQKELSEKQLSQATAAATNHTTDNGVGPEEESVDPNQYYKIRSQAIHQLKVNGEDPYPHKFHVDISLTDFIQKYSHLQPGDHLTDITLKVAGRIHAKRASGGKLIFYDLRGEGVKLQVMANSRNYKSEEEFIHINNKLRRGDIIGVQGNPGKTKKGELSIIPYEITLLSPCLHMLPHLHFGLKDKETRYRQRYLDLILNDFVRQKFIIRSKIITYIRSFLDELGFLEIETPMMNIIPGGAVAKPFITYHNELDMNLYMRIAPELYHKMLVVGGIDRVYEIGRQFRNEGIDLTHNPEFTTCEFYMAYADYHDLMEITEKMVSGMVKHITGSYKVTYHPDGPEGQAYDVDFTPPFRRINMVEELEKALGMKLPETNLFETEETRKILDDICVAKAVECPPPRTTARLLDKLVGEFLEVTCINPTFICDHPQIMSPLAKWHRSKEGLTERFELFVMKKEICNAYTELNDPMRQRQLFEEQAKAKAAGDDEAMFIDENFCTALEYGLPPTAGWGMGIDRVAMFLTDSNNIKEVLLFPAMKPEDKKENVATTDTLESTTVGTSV
inactive: erlotinib -0.015 | [1] 0.002 | [2] -0.04 | [3] -0.016 | [4] -0.005 | [5] 0.004 | [6] -0.021 | [7] -0.006 | [8] -0.021 | IRAK-1-4 Inhibitor I -0.017 | ibrutinib 0.009 | [9] 0.012 | ralimetinib 0.016 | [10] 0.018 | [11] 0.001 | [12] -0.011 | [13] 0.024 | [14] -0.014 | [15] 0.015 | [16] 0.029

Reference: the supplement of paper PMC10849652
